Measured potencies and affinities stand elsewhere. Activity calls are given as the source filed them.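 Rule for the calls: active = compounds whose curve fit is tight, with span above 25% and half-effect concentration below 10 µM; inactive = the rest.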
These compounds were tested against Beta-adrenergic receptor kinase 1 (Homo sapiens) (UniProt P25098) (assay: aptamer displacement from bead-bound GRK2 – biochemical, cherry pick 1, bead flow cytometry, dose response (AID 504500)). Conditions: bead-bound biotinylated GRK2, FAM-aptamer displacement; series mostly up to 33 µM.
Sequence of Beta-adrenergic receptor kinase 1 (Homo sapiens) (P25098 whole entry, looked up): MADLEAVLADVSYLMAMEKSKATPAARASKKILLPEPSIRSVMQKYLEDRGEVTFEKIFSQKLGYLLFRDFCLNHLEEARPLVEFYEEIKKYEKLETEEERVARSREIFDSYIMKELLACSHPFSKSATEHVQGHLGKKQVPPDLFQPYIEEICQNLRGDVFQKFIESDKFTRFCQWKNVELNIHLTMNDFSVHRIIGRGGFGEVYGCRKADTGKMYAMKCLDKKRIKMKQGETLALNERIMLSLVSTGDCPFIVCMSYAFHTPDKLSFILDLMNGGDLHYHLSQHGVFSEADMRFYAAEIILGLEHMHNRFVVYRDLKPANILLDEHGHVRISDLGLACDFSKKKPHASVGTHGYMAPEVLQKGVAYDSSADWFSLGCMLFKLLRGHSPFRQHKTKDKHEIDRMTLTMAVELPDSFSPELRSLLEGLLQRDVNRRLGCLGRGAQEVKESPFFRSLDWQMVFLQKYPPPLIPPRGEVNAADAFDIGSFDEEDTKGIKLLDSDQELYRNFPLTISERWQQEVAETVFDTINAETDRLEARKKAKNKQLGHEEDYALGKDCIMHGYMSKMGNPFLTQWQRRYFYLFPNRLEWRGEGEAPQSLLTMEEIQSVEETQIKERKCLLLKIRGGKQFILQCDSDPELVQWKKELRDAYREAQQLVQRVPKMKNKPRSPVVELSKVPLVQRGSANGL

SMILES | outcome
CCNc1nc(NCC)n2c(SCC(=O)Nc3ccc(C)c(C)c3)nnc2n1 | inactive
C#CCSc1nc2sc3c(c2c(=O)n1C)CCC3 | inactive
Cc1cc2ccccc2n1CCNC(=O)c1ccccc1 | inactive
CC(C)C(C(=O)O)N1C(=O)/C(=C/C=C/c2ccco2)SC1=S (stereo unspecified) | inactive
O=C(CC1SC(N2CCCCC2)=NC1=O)Nc1cccc(C(=O)NCc2ccc(F)cc2)c1 (stereo unspecified) | inactive
CC(=O)N1CCCc2cc(S(=O)(=O)CCC(=O)N3CCN(c4cccc(C)c4)C(C)C3)ccc21 (stereo unspecified) | inactive
CCOc1ccccc1NC(=O)CCS(=O)(=O)c1ccc(Br)cc1 | inactive
C=C(C)C(=O)Nc1cccc(C2=NOC3(C2)C[C@@H](C(N)=O)N(C(=O)/C=C/CC)C3)c1 (stereo partly specified) | inactive
CCC(/C=C1\Sc2ccc(OC)cc2N1CC)=C\c1sc2ccc(OC)cc2[n+]1CCCS(=O)(=O)[O-] | inactive
Cc1cc2ccccc2n1CCNC(=O)c1ccc(S(=O)(=O)N2CCCCC2)cc1 | inactive
COc1ccccc1CNS(=O)(=O)c1ccc2[nH]cc(C(=O)O)c(=O)c2c1 | inactive
Cc1ccc(S(=O)(=O)Cc2ccc(C(=O)O)o2)cc1 | inactive
O=C(CCS(=O)(=O)c1ccc(Br)s1)Nc1ccccc1Br | inactive
O=C(CCS(=O)(=O)c1ccc(Br)cc1)NCCc1ccc(Cl)cc1 | inactive
COc1ccc(N2CCN(C(CNS(=O)(=O)c3ccc(C)cc3)c3ccccc3)CC2)cc1 (stereo unspecified) | inactive
CC(=O)N1CCN(Cc2nc3cc(Cl)ccc3c(=O)[nH]2)CC1 | inactive

SMILES | outcome
CC1CCN(C(=O)c2[nH]cnc2C(=O)Nc2cccc(Cl)c2)CC1 | inactive
O=P(c1ccccc1)(c1ccccc1)c1cc(S(=O)(=O)O)ccc1O | inactive
COc1ccc(S(=O)(=O)NCC(c2ccc(F)cc2)N2CCN(C)CC2)cc1 (stereo unspecified) | inactive
Cc1cccc(CCNC(=O)CCS(=O)(=O)c2ccc(Br)cc2)c1 | inactive
CNC(=O)c1[nH]cnc1C(=O)Nc1ccc(F)cc1 | inactive
CCc1ccccc1NC(=O)CCS(=O)(=O)c1ccc(Br)cc1 | inactive
C=C(C)C(=O)Nc1cccc(C2=NOC3(C2)C[C@@H](C(N)=O)N(C(=O)C(=C)C)C3)c1 (stereo partly specified) | inactive
C=C(C)C(=O)Nc1cccc(C2=NOC3(C2)C[C@@H](C(N)=O)N(C(=O)/C=C/C=C/C)C3)c1 (stereo partly specified) | inactive
C=C(C)C(=O)Nc1cccc(C2=NOC3(C2)C[C@H](C(N)=O)N(C(=O)CC#N)C3)c1 (stereo partly specified) | inactive
CC(=O)Nc1ccc(N(C)C)cc1[N+](=O)[O-] | inactive
COc1ccc(OC)c(N2C(=O)[C@@H]3C(c4ccccc4Cl)=NO[C@@H]3C2=O)c1 | inactive
CN(C)c1cccc(C(=O)OCc2cc(=O)oc3cc(O)ccc23)c1 | inactive
O=C(CCS(=O)(=O)c1ccc(Br)s1)N1CCc2ccccc21 | inactive
Cn1c(=O)c(C(=O)NNC(=O)c2cccc(Cl)c2)c(O)c2ccccc21 | inactive
Cc1ccc(OCC(=O)c2c(N)n(C)c(=O)n(C)c2=O)c([N+](=O)[O-])n1 | inactive

From PubChem BioAssay AID504500 (NMMLSC, 2011)
